{"source": "PubChem BioAssay (EPA / NIEHS)", "note": "Activity calls are given as the source filed them. The calls were made as follows: active = hit-call score of the fitted dose curve at least 0.9, where 1 is the maximum; inactive = score below 0.9.", "data": [{"read-out": "CD40, CD40 (gene 958)", "experiment": "BSK_SAg_CD40: BioMAP Diversity Plus: SAg Assay for CD40 Biomarker Activity (AID 2283088)", "details": "primary human HUVEC with PBMC; actives raise or lower the signal", "protocol": "BSK_SAg is a cell-based, multiplexed-readout assay that uses umbilical vein endothelium and peripheral blood mononuclear cells, a human vascular primary cell co-culture, with measurements taken at 24 hours after chemical dosing in a 96-well plate.BSK_SAg_CD40 is one of 10 assay component(s) measured or calculated from the BSK_SAg assay. It is designed to make measurements of enzyme-linked immunosorbent assay, a form of binding reporter, as detected with fluorescence intensity signals by Enzyme-linked immunosorbent assay technology.Data from the assay component BSK_SAg_CD40 was analyzed into 1 assay endpoint. This assay endpoint, BSK_SAg_CD40, was analyzed with bidirectional fitting relative to DMSO as the negative control and baseline of activity. Using a type of binding reporter, gain or loss-of-signal activity can be used to understand changes in the signaling as they relate to the gene CD40. Furthermore, this assay endpoint can be referred to as a primary readout, because this assay has produced multiple assay endpoints where this one serves a signaling function. To generalize the intended target to other relatable targets, this assay endpoint is annotated to the cytokine intended target family, where the subfamily is inflammatory factor.\nThe levels of cell surface (or secreted, indicated by the prefix \"s\") biomarker endpoints were measured by ELISA. Overt cytotoxicity to cells in confluent adherent cultures (all systems other than the BT system) was assessed by measuring total protein levels using sulforhodamine B (SRB) staining in parallel cultures at the time of biomarker measurements, indicated as SRB endpoints. For proliferation assays for adherent cell types, individual cell types are cultured at sub-confluence and relative cell numbers quantified by SRB staining at time points optimized for each system (48 h: 3C and CASM3C systems; 72 h: BT and HDF3CGF systems; 96 h: SAg system). SRB was performed by staining cells with 0.1% SRB after fixation with 10% TCA and reading wells at 560 nm.Viability and proliferation of PBMC (T cells) was quantified by Alamar Blue reduction for the SAg and BT systems. For PBMC viability (referred to as PBMC Cytotoxicity within the assay endpoint names), cells were plated (75,000/well in a 96-well plate) and then chemical samples added for 1 h before addition of activators, SEB and TSST-1 (20 ng/mL final concentration each). Cells were incubated for 90 h. Then, Alamar Blue (20 uL/well) (Invitrogen, Cat DAL1100) was added for 6 h, and the plates were read with a fluorescence microplate reader at 546/580 nm (excitation/emission). For PBMC proliferation, cells were plated and activated as above but incubated for only 16 h prior to addition of Alamar Blue. Plates were read after 6 h.", "values": [{"smiles": "CCOP(=S)(Oc1cnc(C(C)(C)C)nc1)OC(C)C", "note": "(stereo not given)", "AC50": "30.8 µM (active)"}, {"smiles": "O=C(O)c1cc(Oc2ccc(C(F)(F)F)cc2Cl)ccc1[N+](=O)[O-]", "outcome": "inactive"}, {"smiles": "CC[C@H](C)[C@H]1O[C@]2(C=C[C@@H]1C)C[C@@H]1C[C@@H](C/C=C(\\C)[C@@H](O[C@H]3C[C@H](OC)[C@@H](O[C@H]4C[C@H](OC)[C@@H](NC)[C@H](C)O4)[C@H](C)O3)[C@@H](C)/C=C/C=C3\\CO[C@@H]4[C@H](O)C(C)=C[C@@H](C(=O)O1)[C@]34O)O2", "AC50": "3.34 µM (active)"}, {"smiles": "CCCSP(=O)(OCC)Oc1ccc(Br)cc1Cl", "note": "(stereo not given)", "AC50": "31.9 µM (active)"}, {"smiles": "S=C1NCCN1", "outcome": "inactive"}, {"smiles": "COP(=O)(OC)C(O)C(Cl)(Cl)Cl", "note": "(stereo not given)", "outcome": "inactive"}, {"smiles": "CN(C)[C@@H]1C(=O)C(C(N)=O)=C(O)[C@@]2(O)C(=O)C3=C(O)c4c(O)cccc4[C@@](C)(O)[C@H]3[C@H](O)[C@@H]12", "outcome": "inactive"}, {"smiles": "CNC(=O)ON=C(SC)C(=O)N(C)C", "outcome": "inactive"}, {"smiles": "CCc1cccc(C)c1N(C(=O)CCl)C(C)COC", "note": "(stereo not given)", "outcome": "inactive"}, {"smiles": "CC(C1CC1)C(O)(Cn1cncn1)c1ccc(Cl)cc1", "note": "(stereo not given)", "outcome": "inactive"}, {"smiles": "CCNc1nc(Cl)nc(NC(C)(C)C#N)n1", "outcome": "inactive"}, {"smiles": "COc1cc(OC)nc(Sc2cccc(Cl)c2C(=O)O)n1", "outcome": "inactive"}, {"smiles": "C[Si](Cn1cncn1)(c1ccc(F)cc1)c1ccc(F)cc1", "AC50": "27 µM (active)"}, {"smiles": "CON=C(C(=O)OC)c1ccccc1CON=C(C)c1cccc(C(F)(F)F)c1", "AC50": "5.02 µM (active)"}, {"smiles": "CN(C)C(=O)Nc1cccc(C(F)(F)F)c1", "outcome": "inactive"}, {"smiles": "CNC(=O)ON=C(C)SC", "outcome": "inactive"}, {"smiles": "CCOC(=O)COc1cc(-c2nn(C)c(OC(F)F)c2Cl)c(F)cc1Cl", "outcome": "inactive"}, {"smiles": "CSc1nc(NC(C)C)nc(NC(C)C)n1", "outcome": "inactive"}, {"smiles": "CCOP(=S)(OCC)Oc1cc(C)nc(C(C)C)n1", "outcome": "inactive"}, {"smiles": "CC(C)N(C(=O)SCC(Cl)=C(Cl)Cl)C(C)C", "AC50": "30.9 µM (active)"}, {"smiles": "O=c1ccc(=O)[nH][nH]1", "outcome": "inactive"}, {"smiles": "CC(Oc1cccc(Cl)c1)C(=O)O", "note": "(stereo not given)", "outcome": "inactive"}, {"smiles": "CCOP(=O)(SC(C)CC)N1CCSC1=O", "note": "(stereo not given)", "outcome": "inactive"}, {"smiles": "Cc1cc(C2CC2)nc(Nc2ccccc2)n1", "AC50": "16.2 µM (active)"}, {"smiles": "CC(COc1ccc(Oc2ccccc2)cc1)Oc1ccccn1", "note": "(stereo not given)", "outcome": "inactive"}, {"smiles": "CC(C)=CC1C(C(=O)OCN2C(=O)C3=C(CCCC3)C2=O)C1(C)C", "note": "(stereo not given)", "AC50": "20.5 µM (active)"}, {"smiles": "C#CCC1=C(C)C(OC(=O)C2C(C=C(C)C)C2(C)C)CC1=O", "note": "(stereo not given)", "AC50": "26.5 µM (active)"}, {"smiles": "CCC(=O)Nc1ccc(Cl)c(Cl)c1", "outcome": "inactive"}, {"smiles": "Cc1ccn2nc(S(=O)(=O)Nc3c(F)cccc3F)nc2n1", "outcome": "inactive"}, {"smiles": "CCOP(=S)(OCC)OC(Cl)C(Cl)(Cl)Cl", "note": "(stereo not given)", "outcome": "inactive"}, {"smiles": "CCOP(=S)(OCC)Oc1ccc2c(C)c(Cl)c(=O)oc2c1", "outcome": "inactive"}, {"smiles": "CCOP(=S)(OCC)SCCSCC", "outcome": "inactive"}, {"smiles": "Nc1c(Cl)cc([N+](=O)[O-])cc1Cl", "outcome": "inactive"}, {"smiles": "Cc1nn(-c2cc(NS(C)(=O)=O)c(Cl)cc2Cl)c(=O)n1C(F)F", "outcome": "inactive"}, {"smiles": "CN(C)NC(=O)CCC(=O)O", "outcome": "inactive"}, {"smiles": "CCc1cnc(C2=NC(C)(C(C)C)C(=O)N2)c(C(=O)O)c1", "note": "(stereo not given)", "outcome": "inactive"}, {"smiles": "CCC(CC)Nc1c([N+](=O)[O-])cc(C)c(C)c1[N+](=O)[O-]", "AC50": "20 µM (active)"}, {"smiles": "CCc1cccc(CC)c1N(COC)C(=O)CCl", "AC50": "20 µM (active)"}, {"smiles": "COP(=O)(OC)SCn1c(=O)oc2cc(Cl)cnc21", "AC50": "20 µM (active)"}, {"smiles": "CCOP(=S)(OCC)Oc1ccc([N+](=O)[O-])cc1", "outcome": "inactive"}]}]}
